For 36 compounds, fractional viability results are on record in the supplement of paper PMC5919970.

This assay has as its system TYKNU. Briefly: fractional viability relative to vehicle; TYKNU is a high-grade serous ovarian cancer line; higher = less growth inhibition. The conditions noted are these: 72 h, genotype: OPA1 knockout (sgOPA1 #2). The procedure, abridged:
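Drug treatment lasted 72 h, with cells grown at 37 °C in 5% CO2 in RPMI 1640 supplemented with 10% FBS. Beforehand, TYKNU control cells or their lentiCRISPRv2 knockout derivatives had been seeded at 500 cells per well into drug-stamped 384-well plates carrying a ~2100-compound library at 2 or 10 μM, in duplicate. Viability came from Cell Titer Glo luminescence, with averaged duplicate treatment wells normalised to duplicate control wells in the same plate position.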

Whole data set: some 2,000 compounds, median “fractional viability relative to vehicle” near 0.92, cut for the lowest 2% near 0.11. The sample holds the lowest values, similar compounds and a random draw of the others, so the mix is not that of the screen.

Regarding `Cc1ccc(S(=O)(=O)c2ccc([N+](=O)[O-])o2)cc1`, the fractional viability reads like this: (2uM) 0.0667; (10uM) 0.0291.

Compound `C=C1C(=O)O[C@H]2[C@H]1CC/C(C)=C/CC[C@@]1(C)O[C@@H]21` [(-)-Parthenolide] registered a fractional viability (2uM) of 0.557 and a fractional viability (10uM) of 0.0743.

The compound `C=CC[N+]1([C@H]2C[C@H]3[C@@H]4CC[C@H]5C[C@H](O)[C@@H](N6CCOCC6)C[C@]5(C)[C@H]4CC[C@]3(C)[C@H]2OC(C)=O)CCCC1` [Rocuronium Bromide] showed a fractional viability (2uM) of 1.16 and a fractional viability (10uM) of 1.11.

For `O=[N+]([O-])c1cn2c(n1)OC[C@@H](OCc1ccc(OC(F)(F)F)cc1)C2`, the fractional viability reads like this: (2uM) 1.15; (10uM) 1.66.

For `CCOC(=O)c1ccc(NC2CCCCC2)c(N)c1` [Ferrostatin-1 (Fer-1)], the fractional viability (2uM) stood at 1.03 and the fractional viability (10uM) came to 0.934.

`COc1ccc(CCc2nc3cc(-c4c(C)noc4C)ccc3n2C[C@H](C)N2CCOCC2)cc1Cl` returned a fractional viability (2uM) of 0.813 and a fractional viability (10uM) of 0.639.

Consider `O=C(N/N=C/c1cc(O)c(O)cc1O)c1cc2ccccc2cc1O` [Dyngo-4a], for which the fractional viability is, setting by setting: (2uM) 1.04; (10uM) 1.16.

`O=C1NC(=O)/C(=C/c2ccc(-c3ccc(F)cc3O)o2)S1`: the fractional viability worked out at 0.814 (2uM) and 0.742 (10uM).

`COc1cccc2c1C(=O)c1c(O)c3c(c(O)c1C2=O)C[C@@](O)(C(=O)CO)C[C@@H]3O[C@H]1C[C@H](N)[C@H](O)[C@H](C)O1` [Doxorubicin (Adriamycin)]: the fractional viability runs as follows: (2uM) 0.738; (10uM) 0.726.

Turning to `Cc1ccc(NC(=O)Nc2cc(C(F)(F)F)ccc2F)cc1Nc1ccc2c(c1)NC(=O)/C2=C\c1ccc[nH]1`, the fractional viability runs as follows: (2uM) 0.83; (10uM) 0.932.

Regarding `CC(=O)N1c2ccc(-c3ccc(C(=O)O)cc3)cc2[C@H](Nc2ccc(Cl)cc2)C[C@@H]1C`, the fractional viability reads like this: (2uM) 0.529; (10uM) 0.337.

`CC(=O)c1cc([N+](=O)[O-])c(Sc2ccc(F)cc2F)s1`: the fractional viability by setting is: (2uM) 0.985; (10uM) 0.596.

In the case of `O=C1NCCCc2c1oc1ccc(O)cc21`, the fractional viability came to 1.1 (2uM) and 1.15 (10uM).

Regarding `CC1(C)CC(=O)c2c(C(F)(F)F)nn(-c3ccc(C(N)=O)c(N[C@H]4CC[C@H](O)CC4)c3)c2C1`, the fractional viability by setting is: (2uM) 0.668; (10uM) 0.574.

`Nc1cccc2c1CN(C1CCC(=O)NC1=O)C2=O` (configuration not stated) [Lenalidomide (CC-5013)]: the fractional viability was determined as 1.14 (2uM) and 1.02 (10uM).

On to `C=CC(=O)Nc1cccc(Sc2nc(Nc3ccc(N4CCN(C)CC4)cc3)ncc2Cl)c1`, for which the fractional viability came to 1.31 (2uM) and 0.1 (10uM).

Regarding `CC(O)c1cc(C(=O)N[C@@H](C)Cn2ccc(-c3ccc(C#N)c(Cl)c3)n2)n[nH]1` (some centres not stated), the fractional viability worked out at 0.945 (2uM) and 1.06 (10uM).

Compound `OCCn1cc(-c2cnc3nnn(Cc4ccc5ncccc5c4)c3n2)cn1` returned a fractional viability (2uM) of 1.09 and a fractional viability (10uM) of 1.14.

On to `CC[C@@]1(O)C(=O)OCc2c1cc1n(c2=O)Cc2cc3cc(O)ccc3nc2-1` [(S)-10-Hydroxycamptothecin], for which the fractional viability reads like this: (2uM) 0.179; (10uM) 0.157.

`CC1(C)C=C(CN2C/C(=C\c3ccc(F)cc3)C(=O)/C(=C/c3ccc(F)cc3)C2)C(C)(C)N1O`: the fractional viability by setting is: (2uM) 0.837; (10uM) 0.79.

On to `Nc1ccc(-c2ccc3ncc4ccc(=O)n(-c5cccc(C(F)(F)F)c5)c4c3c2)cn1` [Torin 2], for which the fractional viability is, setting by setting: (2uM) 0.36; (10uM) 0.363.

Regarding `O=C1C(=O)N(Cc2ccc(Cl)c(Cl)c2)c2ccccc21` [Apoptosis Activator 2], the fractional viability by setting is: (2uM) 0.461; (10uM) 0.287.

For the compound `COc1cc2ncnc(Sc3nnc(C)s3)c2cc1OC`, the fractional viability reads like this: (2uM) 0.789; (10uM) 0.16.

On to `CCS(=O)(=O)N1CCN(c2ccc(Nc3ncc(C(N)=O)c(NC4CC4)n3)cc2)CC1`, for which the fractional viability runs as follows: (2uM) 0.781; (10uM) 0.496.

Turning to `C=CC(=O)Nc1cccc(C)c1Nc1ncc2cc(-c3c(Cl)c(OC)cc(OC)c3Cl)ccc2n1`, the fractional viability is, setting by setting: (2uM) 0.676; (10uM) 0.37.

With `COCC(=O)NC/C=C/c1ccc2ncnc(Nc3ccc(Oc4ccc(C)nc4)c(C)c3)c2c1`, the fractional viability worked out at 1.29 (2uM) and 1.17 (10uM).

As to `CCOC(=O)[C@@H](N)Cc1ccc(-c2cc(O[C@H](c3ccc(Cl)cc3-n3ccc(C)n3)C(F)(F)F)nc(N)n2)cc1` [Telotristat Etiprate (LX 1606 Hippurate)], the fractional viability was 0.935 (2uM) and 0.335 (10uM).

`NC(=O)c1noc([C@H](CCCC2CCCCC2)CC(=O)NO)n1` displayed a fractional viability (2uM) of 1.1 and a fractional viability (10uM) of 0.853.

Turning to `O=C1O[C@H]([C@@H](O)CO)C([O-])=C1O.[Na+]` [Sodium ascorbate], the fractional viability reads like this: (2uM) 1.02; (10uM) 0.95.

`CC(C)(C)OC(=O)Nc1ccc(-c2cc(C(=O)NCCCCCCC(=O)NO)no2)cc1`: the fractional viability reads like this: (2uM) 0.367; (10uM) 0.171.

`O=C(O)c1ccccc1` [Benzoic Acid]: the fractional viability is, setting by setting: (2uM) 0.885; (10uM) 0.957.

As to `CCn1c(-c2nonc2N)nc2c(C#CC(C)(C)O)ncc(OC[C@H]3CCCNC3)c21`, the fractional viability (2uM) is 1.01 and the fractional viability (10uM) turned out to be 0.698.

As to `CC(C)n1cnc2c(NCCc3ccc(O)cc3)nc(-c3csc4ccccc34)nc21` [StemRegenin 1 (SR1)], the fractional viability is, setting by setting: (2uM) 1.1; (10uM) 0.769.

Regarding `CN(CCOc1ccc(NS(C)(=O)=O)cc1)CCc1ccc(NS(C)(=O)=O)cc1` [Dofetilide], the fractional viability was determined as 1.08 (2uM) and 0.78 (10uM).

Consider `COc1ccc(-c2ccc3ncc4c(c3c2)n(-c2ccc(N3CCNCC3)c(C(F)(F)F)c2)c(=O)n4C)cn1`, for which the fractional viability reads like this: (2uM) 0.111; (10uM) 0.0546.

In the case of `C=CC(=O)Nc1ccc2ncnc(Nc3ccc(OCc4cccc(F)c4)c(Cl)c3)c2c1`, the fractional viability reads like this: (2uM) 0.742; (10uM) 0.0667.
